{"source": "PubChem BioAssay", "note": "A number with no mark means an inactive call.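 Rule for the calls, unless noted: active = fluorescence slope after compound addition differing from the mean of all screened samples at 99.7% confidence, in either direction; inactive = the rest.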", "data": [{"biological_target": "Voltage-gated potassium channel subunit beta-2 (Rattus norvegicus) (UniProt P62483)", "sequence (P62483 whole entry, looked up)": "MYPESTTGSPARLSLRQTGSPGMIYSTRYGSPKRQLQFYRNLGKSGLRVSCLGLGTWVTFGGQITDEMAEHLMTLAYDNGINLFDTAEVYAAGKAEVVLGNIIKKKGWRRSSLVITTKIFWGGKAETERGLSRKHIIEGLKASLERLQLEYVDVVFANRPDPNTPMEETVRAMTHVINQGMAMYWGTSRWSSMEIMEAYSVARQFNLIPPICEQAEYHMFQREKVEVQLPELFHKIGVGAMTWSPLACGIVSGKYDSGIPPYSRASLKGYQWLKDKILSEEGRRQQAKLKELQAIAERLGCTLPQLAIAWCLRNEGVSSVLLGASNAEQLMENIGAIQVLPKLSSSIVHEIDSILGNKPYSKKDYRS", "assay": "KvBeta positive modulators, primary screen, biochemical, NADPH fluorescence (AID 623;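 active = NADPH fluorescence slope more negative than the mean of all samples by about 3 SD, 99.7% confidence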;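 note: fluorescence intensity change per second fitted from 20 to 320 s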)", "conditions": "Recombinant KvBeta, NADPH fluorescence decrease slope, 10 min; at 10 µM; hits give low values", "values": [{"smiles": "CCCSc1nc2c(cnn2-c2ccc(C)cc2)c(=O)[nH]1", "NADPH fluorescence slope": "-5.2e-06"}, {"smiles": "Cc1cc(C(=O)N2CCN(c3ncccn3)CC2)cs1", "NADPH fluorescence slope": "-2.2e-05"}, {"smiles": "Cc1cc(NC(=O)CSc2nc(CCC3CCCC3)nc3ccccc23)no1", "NADPH fluorescence slope": "4e-06"}, {"smiles": "CCCC(CCC)C(=O)NCCN1CCOCC1", "NADPH fluorescence slope": "-3.5e-05"}, {"smiles": "CC(=O)NC(Cc1c[nH]c2ccccc12)C(=O)OCC(=O)Nc1cc(C)on1", "note": "(stereo unspecified)", "NADPH fluorescence slope": "1.5e-05"}, {"smiles": "COc1ccccc1OCC(=O)NCC1CCCCC1", "NADPH fluorescence slope": "-2.9e-05"}, {"smiles": "CC1(C)CC(=O)c2sc(NS(C)(=O)=O)nc2C1", "NADPH fluorescence slope": "-4.4e-05"}, {"smiles": "CSC1=NCCN1C(=O)c1ccc(S(=O)(=O)N2CCCC2)cc1", "NADPH fluorescence slope": "-1.6e-05"}, {"smiles": "CC12CN3CC(C)(CN(C1)C3c1ccc(Cl)cc1Cl)C2=O", "note": "(stereo unspecified)", "NADPH fluorescence slope": "-1.9e-05"}, {"smiles": "CCOC(=O)c1ccc(NC(=O)CSC2=NC(=O)C(CC)C(=O)N2)cc1", "note": "(stereo unspecified)", "NADPH fluorescence slope": "2.6e-05"}, {"smiles": "O=C(C1CCCN(S(=O)(=O)c2cccnc2)C1)N1CCn2c1nc1ccccc12", "note": "(stereo unspecified)", "NADPH fluorescence slope": "-2.6e-05"}, {"smiles": "COc1ccc(C)cc1NC(=O)CN(Cc1nnc(-c2ccc(Cl)cc2)o1)C1CCCC1", "NADPH fluorescence slope": "2.2e-05"}, {"smiles": "Cc1occc1-c1nc(-c2ccncc2)no1", "NADPH fluorescence slope": "1.8e-05"}, {"smiles": "Cn1c(=O)c2c(nc(SCC(=O)NCc3ccco3)n2C)n(C)c1=O", "NADPH fluorescence slope": "1.2e-05"}, {"smiles": "CCCCP(=O)(CCCC)Cc1ccccc1O", "NADPH fluorescence slope": -0.000131}, {"smiles": "CN(C)c1nc(N)nc(-c2nc3ccccc3s2)n1", "NADPH fluorescence slope": "-2.4e-05"}, {"smiles": "Cc1ccc(NC(=O)c2ccco2)c(NC(=O)c2cccs2)c1", "NADPH fluorescence slope": "2e-06"}, {"smiles": "Nn1c(SCC(=O)Nc2ccc(F)cc2)nnc1-c1cccnc1", "NADPH fluorescence slope": -0.000146}, {"smiles": "CCOC(=O)c1ccccc1NC1c2ccccc2C(=O)N1C1CCN(C(=O)OCC)CC1", "note": "(stereo unspecified)", "NADPH fluorescence slope": "-3.3e-05"}, {"smiles": "CC(Sc1nc(-c2ccccc2)cc(C(F)(F)F)n1)C(=O)N1CCCC1", "note": "(stereo unspecified)", "NADPH fluorescence slope": "3.3e-05"}, {"smiles": "Clc1ccc(Nc2ncnc3c2cnn3-c2ccccc2)cc1", "NADPH fluorescence slope": "-1.9e-05"}, {"smiles": "Cc1csc(SCCn2c(N3CCCC3)nc3c2c(=O)[nH]c(=O)n3C)n1", "NADPH fluorescence slope": "-3.1e-05"}, {"smiles": "CC(CCc1ccccc1)NCc1ccncc1", "note": "(stereo unspecified)", "NADPH fluorescence slope": "-1.4e-05"}, {"smiles": "CCCCCSc1nc2c(cnn2-c2ccccc2)c(=O)[nH]1", "NADPH fluorescence slope": "-5.4e-05"}, {"smiles": "Cc1ccc2c(c1)CCCN2C(=O)Nc1ccc2c(c1)OCO2", "NADPH fluorescence slope": "-4.4e-05"}, {"smiles": "CCc1c(C(=O)N2CCOCC2)csc1C", "NADPH fluorescence slope": "-7.3e-05"}, {"smiles": "Cc1c(-n2c(CN3C(=O)c4ccccc4C3=O)nc3ccccc3c2=O)c(=O)n(-c2ccccc2)n1C", "NADPH fluorescence slope": "1.1e-05"}, {"smiles": "Cn1c(=O)[nH]c(=O)c2c1ncn2CCN1CCOCC1", "NADPH fluorescence slope": "1.1e-05"}, {"smiles": "CC1C(=O)C(C)C(c2cccs2)NC1c1cccs1", "note": "(stereo unspecified)", "NADPH fluorescence slope": "9.3e-06"}, {"smiles": "CCOC(=O)c1ccc(NS(=O)(=O)c2ccc3c(c2)CCCN3C(C)=O)cc1", "NADPH fluorescence slope": "8.9e-06"}, {"smiles": "O=C(Nc1sc2c(c1C(=O)NCc1ccco1)CCCC2)c1ccc2c(c1)OCO2", "NADPH fluorescence slope": "3.8e-06"}]}, {"biological_target": "Alpha-2C adrenergic receptor (Homo sapiens) (UniProt P18825)", "sequence (P18825 whole entry, looked up)": "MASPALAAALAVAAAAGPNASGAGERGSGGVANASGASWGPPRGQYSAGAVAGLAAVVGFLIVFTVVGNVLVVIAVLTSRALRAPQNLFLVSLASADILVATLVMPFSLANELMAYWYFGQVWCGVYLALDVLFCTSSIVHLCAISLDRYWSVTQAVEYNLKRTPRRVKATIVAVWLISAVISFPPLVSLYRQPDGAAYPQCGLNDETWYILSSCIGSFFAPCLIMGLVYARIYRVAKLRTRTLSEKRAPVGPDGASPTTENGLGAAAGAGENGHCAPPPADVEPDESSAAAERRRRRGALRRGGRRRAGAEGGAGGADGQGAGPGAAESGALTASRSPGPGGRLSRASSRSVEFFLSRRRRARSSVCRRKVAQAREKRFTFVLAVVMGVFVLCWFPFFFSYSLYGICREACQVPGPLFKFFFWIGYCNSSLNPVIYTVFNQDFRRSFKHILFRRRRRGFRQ", "assay": "modulators of alpha2C/GIRK thallium flux, primary screen, cell-based, HEK293 alpha2C/GIRK1/2 (AID 624);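 note: slope of fluorescence ratio to pre-addition baseline per second over 15 to 24 s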", "conditions": "thallium flux BTC fluorescence, at 10 µM, actives lie on both sides", "values": [{"smiles": "CC(=O)Nc1cccc(OCC(O)Cn2cnc3ccccc32)c1", "note": "(stereo unspecified)", "slope": 0.00619}, {"smiles": "Cc1ccc(N2CCN(CCc3nc4cc(NS(C)(=O)=O)ccc4n3C)CC2)cc1", "slope": 0.00789}, {"smiles": "COc1cc2c(cc1OC)C(c1cccnc1)CC(=O)N2", "note": "(stereo unspecified)", "slope": 0.00629}, {"smiles": "COc1ccc(S(=O)(=O)N2CCCC(C(=O)N3CCCCCC3)C2)cc1", "note": "(stereo unspecified)", "slope": 0.00316}, {"smiles": "COCCCNC(=O)CSc1ccc(Cl)cc1", "slope": 0.00511}, {"smiles": "CCOc1cc(C(=O)N(C)Cc2cc3ccccc3[nH]c2=O)cc(OCC)c1OCC", "slope": 0.00465}, {"smiles": "CCOC(=O)CN1CC23C=CC(O2)C(C(=O)NC2CCCC2)C3C1=O", "note": "(stereo unspecified)", "slope": 0.00621}, {"smiles": "O=C(CN1C(=O)c2ccccc2C1=O)Nc1ccccc1C(=O)N1CCCC1", "slope": 0.00562}, {"smiles": "CCOC(=O)CSC1=C(C#N)C(c2ccc(C)o2)CC(=O)N1", "note": "(stereo unspecified)", "slope": 0.00803}, {"smiles": "CCCSc1nc2c(cnn2-c2ccc(C)cc2)c(=O)[nH]1", "slope": 0.0075}, {"smiles": "Cc1cc(C(=O)N2CCN(c3ncccn3)CC2)cs1", "slope": 0.00264}, {"smiles": "Cc1cc(NC(=O)CSc2nc(CCC3CCCC3)nc3ccccc23)no1", "slope": 0.00867}, {"smiles": "CCCC(CCC)C(=O)NCCN1CCOCC1", "slope": 0.0054}, {"smiles": "CC(=O)NC(Cc1c[nH]c2ccccc12)C(=O)OCC(=O)Nc1cc(C)on1", "note": "(stereo unspecified)", "slope": 0.00598}, {"smiles": "COc1ccccc1OCC(=O)NCC1CCCCC1", "slope": 0.00305}, {"smiles": "CC1(C)CC(=O)c2sc(NS(C)(=O)=O)nc2C1", "slope": 0.00519}, {"smiles": "CSC1=NCCN1C(=O)c1ccc(S(=O)(=O)N2CCCC2)cc1", "slope": 0.00671}, {"smiles": "CC12CN3CC(C)(CN(C1)C3c1ccc(Cl)cc1Cl)C2=O", "note": "(stereo unspecified)", "slope": 0.00699}, {"smiles": "CCOC(=O)c1ccc(NC(=O)CSC2=NC(=O)C(CC)C(=O)N2)cc1", "note": "(stereo unspecified)", "slope": 0.00682}, {"smiles": "O=C(C1CCCN(S(=O)(=O)c2cccnc2)C1)N1CCn2c1nc1ccccc12", "note": "(stereo unspecified)", "slope": 0.00573}, {"smiles": "COc1ccc(C)cc1NC(=O)CN(Cc1nnc(-c2ccc(Cl)cc2)o1)C1CCCC1", "slope": 0.00634}, {"smiles": "Cc1occc1-c1nc(-c2ccncc2)no1", "slope": 0.00583}, {"smiles": "Cn1c(=O)c2c(nc(SCC(=O)NCc3ccco3)n2C)n(C)c1=O", "slope": 0.00578}, {"smiles": "CCCCP(=O)(CCCC)Cc1ccccc1O", "slope": 0.00605}, {"smiles": "CN(C)c1nc(N)nc(-c2nc3ccccc3s2)n1", "slope": 0.00639}, {"smiles": "Cc1ccc(NC(=O)c2ccco2)c(NC(=O)c2cccs2)c1", "slope": 0.00493}, {"smiles": "Nn1c(SCC(=O)Nc2ccc(F)cc2)nnc1-c1cccnc1", "slope": 0.00484}, {"smiles": "CCOC(=O)c1ccccc1NC1c2ccccc2C(=O)N1C1CCN(C(=O)OCC)CC1", "note": "(stereo unspecified)", "slope": 0.00667}, {"smiles": "CC(Sc1nc(-c2ccccc2)cc(C(F)(F)F)n1)C(=O)N1CCCC1", "note": "(stereo unspecified)", "slope": 0.00611}, {"smiles": "Clc1ccc(Nc2ncnc3c2cnn3-c2ccccc2)cc1", "slope": 0.0059}, {"smiles": "Cc1csc(SCCn2c(N3CCCC3)nc3c2c(=O)[nH]c(=O)n3C)n1", "slope": 0.00532}, {"smiles": "CC(CCc1ccccc1)NCc1ccncc1", "note": "(stereo unspecified)", "slope": 0.00748}, {"smiles": "CCCCCSc1nc2c(cnn2-c2ccccc2)c(=O)[nH]1", "slope": 0.00382}, {"smiles": "Cc1ccc2c(c1)CCCN2C(=O)Nc1ccc2c(c1)OCO2", "slope": 0.00347}, {"smiles": "CCc1c(C(=O)N2CCOCC2)csc1C", "slope": 0.00413}, {"smiles": "Cc1c(-n2c(CN3C(=O)c4ccccc4C3=O)nc3ccccc3c2=O)c(=O)n(-c2ccccc2)n1C", "slope": 0.00583}, {"smiles": "Cn1c(=O)[nH]c(=O)c2c1ncn2CCN1CCOCC1", "slope": 0.00632}, {"smiles": "CC1C(=O)C(C)C(c2cccs2)NC1c1cccs1", "note": "(stereo unspecified)", "slope": 0.00548}, {"smiles": "CCOC(=O)c1ccc(NS(=O)(=O)c2ccc3c(c2)CCCN3C(C)=O)cc1", "slope": 0.00506}, {"smiles": "O=C(Nc1sc2c(c1C(=O)NCc1ccco1)CCCC2)c1ccc2c(c1)OCO2", "slope": 0.00669}]}]}
